# Measured values reported in the supplement of paper PMC3334620.
# In all, about 33,000 sequences were measured (“E-score (-0.5 to 0.5)”: median about -0.054, highest 2% from about 0.35 on). This excerpt belongs to a sample that is enriched for the highest values.
# Molecular target: T1, Stb5 (UniProt P38699)
# T1 sequence: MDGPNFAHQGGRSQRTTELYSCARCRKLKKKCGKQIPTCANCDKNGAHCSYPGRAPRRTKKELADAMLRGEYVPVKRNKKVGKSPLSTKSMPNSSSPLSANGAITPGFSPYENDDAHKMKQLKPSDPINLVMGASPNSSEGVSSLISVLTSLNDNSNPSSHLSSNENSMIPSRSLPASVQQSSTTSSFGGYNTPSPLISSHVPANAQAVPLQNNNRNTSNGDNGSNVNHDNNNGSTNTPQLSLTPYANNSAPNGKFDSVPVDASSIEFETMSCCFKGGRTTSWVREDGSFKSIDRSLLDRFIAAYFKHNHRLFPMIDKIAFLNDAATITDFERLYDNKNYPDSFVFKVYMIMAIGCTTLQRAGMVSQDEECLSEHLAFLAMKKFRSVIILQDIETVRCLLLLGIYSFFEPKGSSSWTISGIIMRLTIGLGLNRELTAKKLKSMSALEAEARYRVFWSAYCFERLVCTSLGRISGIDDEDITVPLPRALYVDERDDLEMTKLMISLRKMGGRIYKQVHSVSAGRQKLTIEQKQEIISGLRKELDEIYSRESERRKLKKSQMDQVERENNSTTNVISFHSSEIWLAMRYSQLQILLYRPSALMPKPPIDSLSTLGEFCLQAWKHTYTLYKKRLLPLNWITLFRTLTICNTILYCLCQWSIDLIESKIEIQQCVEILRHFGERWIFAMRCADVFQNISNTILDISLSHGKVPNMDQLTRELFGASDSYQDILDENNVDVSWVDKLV
# Experiment: PBM E-score (8-mer binding enrichment) (E-score (-0.5 to 0.5)); higher = stronger / more preferred TF binding
# Details: protein concentration: 200 nM; construct: GST-full length
# Procedure: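 Universal 'all 10-mer' protein binding microarrays (Agilent AMADID 015681) probed with GST-tagged S. cerevisiae TFs (full-length or DBD) made by in vitro transcription/translation (PURExpress), about 100-200 nM. Bound TF was detected with fluorescent anti-GST. Each ungapped 8-mer (which stands for itself and its reverse complement) is scored by the PBM enrichment score (E-score), a modified Wilcoxon-Mann-Whitney statistic from -0.5 to +0.5, computed with the Universal PBM Analysis Suite. Scale: above 0.35 generally sequence-specific binding.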
row,Sequence,PBM E-score
1,GAGCGGCA,0.357
2,AATACTGA,-0.19
3,CTCCAGCC,-0.15
4,ACGGTCAT,0.368
5,CGGGTTAA,0.221
6,AAGATCGG,0.352
7,AGCGGCCG,0.252
8,CGGGCTTA,0.473
9,CCCGACAC,0.34
10,TGTGGGAA,-0.16
11,ACCACCGG,0.406
12,GAACCCGA,0.0501
13,AACCGATC,0.106
14,TACAGATA,0.048
15,CGGTCGTC,0.0319
16,CAAGTACA,-0.12
17,CGGCATGC,0.273
18,ATTATCCA,-0.0234
19,ACGAGAAT,0.00633
20,CGGGACTC,0.184
21,ACATTAGA,-0.214
22,AGGCTATA,0.0655
23,CATGCCGA,0.168
24,AACCGGTC,0.272
25,CGACGGTC,0.315

row,Sequence,PBM E-score
1,CGGTGCCA,0.414
2,AACCGGTA,0.261
3,CCACCTTC,-0.199
4,GCACCGCC,0.377
5,AGTACCGG,0.367
6,AGGTCGGC,0.293
7,AATGCCGC,0.448
8,AGGGGCGG,0.36
9,ACCCGCTA,0.0951
10,TCGCCCCA,-0.317
11,ATCCTTTC,-0.195
12,GACCTCTC,-0.126
13,ATGTCCGA,0.412
14,ATGGGTGA,-0.12
15,GAGGTCCC,-0.19
16,CAGTCAAG,-0.338
17,AACAGGCA,-0.186
18,AATCCGAC,0.257
19,ATCACCAG,-0.0626
20,GGGCCTAC,0.066
21,AGTCGGGC,0.312
22,CATACTGC,-0.045
23,AGCCGCCG,0.215
24,CTCAGAAC,-0.191
25,AAGGTGCT,-0.0966

row,Sequence,PBM E-score
1,CGTCCCGC,0.2
2,CGCATTGC,-0.0359
3,TAGCGGCA,0.372
4,CGGACAAC,0.144
5,TACACCAA,-0.128
6,AACGGACA,0.298
7,CTGAATCA,-0.177
8,AGGGGATA,0.0586
9,CATGTCCG,0.273
10,ATGCTAAC,-0.0894
11,AGCGCAGA,-0.0263
12,TATGTCCA,0.133
13,AAGGTCCA,-0.171
14,CCCTCTTA,-0.167
15,ATCGGGGA,0.307
16,GCACCCGA,0.0572
17,CTATTCCC,0.136
18,AAAACACG,-0.0278
19,CGGATCCG,0.124
20,CGGCACCG,0.342
21,AGTTCCGA,0.374
22,ATTGCCGG,0.408
23,CAGCAGTC,-0.115
24,CACTGCAA,-0.139
25,ATTACCCG,0.176

row,Sequence,PBM E-score
1,AGAAAGAC,-0.0525
2,ACCAGTGA,-0.215
3,CATCGGAC,0.34
4,GTCGGAGA,0.373
5,ACGCTTAG,-0.072
6,CGCGTTCC,0.0249
7,AACGCCGA,0.456
8,ATAAAAGA,0.0611
9,ACCGCGAT,0.346
10,CACCGCCG,0.405
11,ACCGCTAT,0.33
12,CCATGCAA,-0.00387
13,ACCCCGTA,0.301
14,CATACCGA,0.279
15,CCGCCCGG,0.344
16,CGTCGGAG,0.343
17,CACCGCTG,0.405
18,AGCTATTC,-0.0735
19,ACCACCGT,0.354
20,AATATCCC,0.291
21,CGGCGGTC,0.355
22,CTCCGGAC,0.381
23,ATCCCCCG,0.292
24,GTCGTTAA,-0.0792
25,ATAACACG,-0.0233

row,Sequence,PBM E-score
1,AGTGGCGG,0.292
2,GGAGTTAC,0.365
3,AACCATCG,0.041
4,ACCCGCTC,0.246
5,TAGCTGCA,-0.191
6,CAGTCTAA,0.00323
7,ACGGTGAC,0.297
8,CTCCGTTA,0.299
9,CTAGCGCC,0.172
10,CAGTCCGC,0.252
11,ACCCCAGC,-0.0864
12,ATTCCGAC,0.254
13,CTAATCCA,-0.106
14,TGGACCAA,-0.112
15,GACGGACA,0.372
16,AATTGCCC,0.0559
17,GGGTGCCA,-0.012
18,CACGCTGG,-0.14
19,ACAGTTAC,-0.0633
20,GCGACGGA,0.283
21,AGGTGTCA,0.12
22,CGGGCCTA,0.437
23,CGGTCACG,0.149
24,ATTACCTC,0.0374
25,AGTGCCGG,0.407

row,Sequence,PBM E-score
1,AGGTACTA,0.16
2,ATATGTCC,0.406
3,GTTGCAAC,0.183
4,CTGGTGCC,0.0505
5,ACGGTGCT,0.409
6,AGGCCTCA,-0.264
7,AAACTCCC,0.104
8,GACGCCGC,0.406
9,CGCAGCAG,-0.0406
10,ATAATGCC,0.386
11,GGCCCGCC,0.303
12,CCCAGTAG,-0.128
13,ATCCCCGA,0.374
14,GAATTCTA,-0.248
15,GCCCCCCC,-0.161
16,ACCGACCC,0.361
17,CAGCGGAC,0.332
18,CACACCAC,-0.199
19,ACTCGGGG,0.185
20,AGGTCCAC,-0.0841
21,CTAACACA,-0.0526
22,GCGGGGGA,0.261
23,ACGATATG,-0.0261
24,GGACGGAC,0.359
25,GGGACATA,0.132

row,Sequence,PBM E-score
1,ATCTACAT,-0.193
2,ACTCCGCG,0.357
3,CGGTGTCC,0.369
4,CGCCAGGA,-0.17
5,TGGAATAA,-0.14
6,AGGGGTAA,-0.249
7,GGGAGTGA,-0.0152
8,ATTATTGG,0.0592
9,CCGTCGGC,0.377
10,GGGACCTA,0.138
11,ACCCCCGA,0.371
12,ATCGGGCC,0.297
13,ACATACCG,0.28
14,TGAACTAA,-0.153
15,GAAACGTA,-0.0447
16,ACTGAAGG,-0.139
17,AAATGCTA,-0.223
18,CAGTTATG,0.143
19,ACGTCGTC,-0.0716
20,CGGTCTCC,0.195
21,AACGGTGC,0.332
22,CATCATAG,-0.0501
23,GGCCGCCC,0.253
24,ACCGCCAT,0.265
25,AGATAACA,-0.0529

row,Sequence,PBM E-score
1,CCTTCCCG,-0.125
2,AGGCGGCC,0.235
3,CCGCGGTA,0.399
4,AAACGGAT,0.197
5,AACAGTTG,-0.0985
6,CGGGCTCA,0.358
7,ATTACCGC,0.419
8,ACTTGAGC,-0.28
9,ACACCGGC,0.4
10,AGCGGGAG,0.0448
11,AACCTTCC,-0.135
12,GGGAGGCA,0.111
13,GTTCCCGA,0.235
14,ATCACCGG,0.37
15,ACTCCGCC,0.384
16,CCCCCAGG,-0.281
17,GCCTCCTA,-0.0585
18,CACAATGA,-0.244
19,CCTTGGCA,-0.227
20,CTGTGGCA,-0.279
21,ACAGTACG,-0.197
22,AAGCGGGG,0.296
23,TACCGGTA,0.36
24,ATATCACC,0.436
25,AAGTGCCC,0.0216

row,Sequence,PBM E-score
1,ATGTCCCC,0.224
2,ACCGCTAA,0.263
3,CTACCGAC,0.264
4,ACGCTCGC,-0.078
5,ATAATGAA,-0.076
6,TACCGACA,0.356
7,AACCGTCC,-0.0366
8,GAATTAAC,-0.0887
9,AAGTTCCT,-0.098
10,ATGGTTCG,-0.0398
11,ATGTCCCG,0.219
12,AAAGGCCG,0.446
13,GTCCCCGA,0.185
14,CAATAGCC,0.0314
15,CCCCCGAC,0.349
16,CACCGGGG,0.33
17,AAAACACT,0.0252
18,AATGCCCC,0.128
19,GCAAGCCC,0.117
20,TCACGCGA,-0.0286
21,CTATCCGA,0.0404
22,GCTTGGCC,0.143
23,GCGGCACA,0.173
